Assay results from PubChem BioAssay (NCATS).
Results filed as inconclusive are left out. Active and inactive are the calls of the source. Unless noted, calls come from the whole dose curve; as a rule, active = well fitted curve in the direction sought with a large enough effect; inconclusive = small, poorly fitted or top-dose-only effect, or another doubt; inactive = no such curve, though single readings can be large; an effect the other way counts as inactive or inconclusive. Peptide text beside a SMILES is read from it.

How the values were obtained:
[1] = molecular target: Mitogen-activated protein kinase 10 (Mus musculus) (UniProt Q61831); experiment: JNK3 AlphaScreen Assay (AID 530; active = well fitted curve in either direction with a large enough effect, not every such curve was filed as active;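 note: kinase came from lysate of stimulated human HepG2 cells; signal reports phosphorylation of biotinylated GST-cJun 1-79 at Ser73 with 10 µM ATP; % is set by controls: 0 for no effect and ±100 for the full control effect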)
In short: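 Compound titrations were preincubated 15 minutes at room temperature with substrate, antibody and pre-activated JNK3-containing HepG2 lysate. Reactions were started with 10 uM ATP and stopped with EDTA-containing bead buffer for AlphaScreen detection.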

[2] = molecular target: 3',5'-cyclic-AMP phosphodiesterase 4B (Homo sapiens) (UniProt Q07343); experiment: qHTS Assay for Inhibitors of PDE-IV (AID 607; active = well fitted activation curve with a large enough effect in the main read-out, with a control signal flat, not every such curve was filed as active; note: % of control where 0% means no effect)
In short: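 Cell-based read-out of cAMP via a modified cyclic nucleotide-gated channel and membrane potential dye (535/590 nm) in HEK293 cells expressing PDE4 endogenously. Compounds tested up to 22.9 uM final; 100 uM RO 20-1724 reference.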

[3] = qHTS Assay for Lipid Storage Modulators (AID 1519; calls by dose curve; for activity change, negative = inhibition: % is set by controls: 0 for no effect and ±100 for the full control effect); settings: Drosophila S3 cells, BODIPY lipid droplet/cell ratio, laser cytometry, cells loaded with oleic acid; for activity change, negative = inhibition: at 57.5 µM (top of the series)
In short: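 Cells seeded at 5,000 per well were treated with compounds over a concentration series and loaded with oleic acid (400 uM, as added). Lipid droplet fluorescence (488 nm excitation, 500-530 nm channel) was read by laser-scanning cytometry and normalized to 20 uM Triacsin C.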

[4] = molecular target: ATP-dependent 6-phosphofructokinase (Trypanosoma brucei brucei) (UniProt O15648); experiment: qHTS Assay to Find Inhibitors of T. brucei phosphofructokinase: hit validation (AID 492961);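 note: luminescence reports ADP formed as PFK phosphorylates fructose-6-phosphate with ATP; % is set by controls: 0 for no effect and ±100 for the full control effect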
In short: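 ADP-Glo luminescence read-out of ADP formed by 1.25 nM PFK from 0.1 mM ATP and 0.5 mM F6P (TEA pH 8.0, 45 min, RT). Compounds titrated; activity normalized to no-enzyme and full-enzyme controls.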

[5] = molecular target: Luciferin 4-monooxygenase (Photinus pyralis) (UniProt P08659); experiment: Biochemical firefly luciferase enzyme assay for NPC (AID 624030);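 note: purified P. pyralis luciferase at 10 nM with luciferin and ATP substrate; 0% = DMSO and -100% = full luciferase inhibition by PTC124 control; nearly all actives have a fitted effect of over 70% in size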
In short: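 Direct inhibition of firefly luciferase enzyme (10 nM final, 50 mM Tris Acetate) assessed by luminescence within 5 minutes. Percent activity scaled between DMSO and PTC124 positive control, with concentration-effect curves classified by fit quality and response.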

[6] = qHTS profiling for inhibitors of Plasmodium falciparum proliferation (AID 504749); note: potency is the fitted concentration of half-maximal effect;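 for activity, negative = inhibition: 0% = DMSO vehicle and full inhibition = artemisinin control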; for all read-outs here: nearly all actives have a fitted effect of over 60% in size; settings: P. falciparum in erythrocytes, SYBR Green DNA, 72 h; for activity, negative = inhibition: at 28.7 µM (top of the series)
In short: (§1)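 Infected RBCs, 0.3% parasitemia/2.5% Hct final; cpd 72 h, 37 C, 5% CO2; lysis buffer with saponin/triton/SYBR Green I, o/n RT dark; FI 485/535; norm. to artemisinin (0.29 uM) and DMSO.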

3D7 = experiment: as above; settings: P. falciparum in erythrocytes, SYBR Green DNA, 72 h; series mostly up to 12.8 µM
In short: as §1

C2A = experiment: as above; settings: P. falciparum in erythrocytes, SYBR Green DNA, 72 h; series mostly up to 12.8 µM
In short: as §1

CP217 = experiment: as above; settings: P. falciparum in erythrocytes, SYBR Green DNA, 72 h; series mostly up to 12.8 µM
In short: as §1

CP238 = experiment: as above; settings: P. falciparum in erythrocytes, SYBR Green DNA, 72 h; series mostly up to 12.8 µM
In short: as §1

CP262 = experiment: as above; settings: P. falciparum in erythrocytes, SYBR Green DNA, 72 h; series mostly up to 12.8 µM
In short: as §1

CP269 = experiment: as above; settings: P. falciparum in erythrocytes, SYBR Green DNA, 72 h; series mostly up to 12.8 µM
In short: as §1

CP305 = experiment: as above; settings: P. falciparum in erythrocytes, SYBR Green DNA, 72 h; series mostly up to 12.8 µM
In short: as §1

CP325 = experiment: as above; settings: P. falciparum in erythrocytes, SYBR Green DNA, 72 h; series mostly up to 12.8 µM
In short: as §1

CP329 = experiment: as above; settings: P. falciparum in erythrocytes, SYBR Green DNA, 72 h; series mostly up to 12.8 µM
In short: as §1

DIV30 = experiment: as above; settings: P. falciparum in erythrocytes, SYBR Green DNA, 72 h; series mostly up to 12.8 µM
In short: as §1

FAB9 = experiment: as above; settings: P. falciparum in erythrocytes, SYBR Green DNA, 72 h; series mostly up to 12.8 µM
In short: as §1

PC49 = experiment: as above; settings: P. falciparum in erythrocytes, SYBR Green DNA, 72 h; series mostly up to 12.8 µM
In short: as §1

[7] = molecular target: Ubiquitin carboxyl-terminal hydrolase 1 (Homo sapiens) (UniProt O94782); experiment: Inhibitors of USP1/UAF1: Pilot qHTS (AID 504865);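 note: rhodamine fluorescence freed from ubiquitin-rhodamine substrate followed over time; top concentration of the series differs between compounds; % is set by controls: 0 for no effect and ±100 for the full control effect; nearly all actives have a fitted effect of over 35% in size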
In short: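 USP1/UAF1 complex at 1 nM preincubated 15 min at room temperature with compound, then Ub-Rho substrate added at 150 nM final. Fluorescence (480/540 nm) read kinetically in 50 mM HEPES pH 7.8, 0.5 mM EDTA, 1 mM TCEP, 0.1 mg/ml BSA, 0.01% Tween-20.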

[8] = measured here: cell count channel max response
[9] = measured here: lipid channel max response

Sequence of Ubiquitin carboxyl-terminal hydrolase 1 (Homo sapiens) (O94782 whole entry, looked up): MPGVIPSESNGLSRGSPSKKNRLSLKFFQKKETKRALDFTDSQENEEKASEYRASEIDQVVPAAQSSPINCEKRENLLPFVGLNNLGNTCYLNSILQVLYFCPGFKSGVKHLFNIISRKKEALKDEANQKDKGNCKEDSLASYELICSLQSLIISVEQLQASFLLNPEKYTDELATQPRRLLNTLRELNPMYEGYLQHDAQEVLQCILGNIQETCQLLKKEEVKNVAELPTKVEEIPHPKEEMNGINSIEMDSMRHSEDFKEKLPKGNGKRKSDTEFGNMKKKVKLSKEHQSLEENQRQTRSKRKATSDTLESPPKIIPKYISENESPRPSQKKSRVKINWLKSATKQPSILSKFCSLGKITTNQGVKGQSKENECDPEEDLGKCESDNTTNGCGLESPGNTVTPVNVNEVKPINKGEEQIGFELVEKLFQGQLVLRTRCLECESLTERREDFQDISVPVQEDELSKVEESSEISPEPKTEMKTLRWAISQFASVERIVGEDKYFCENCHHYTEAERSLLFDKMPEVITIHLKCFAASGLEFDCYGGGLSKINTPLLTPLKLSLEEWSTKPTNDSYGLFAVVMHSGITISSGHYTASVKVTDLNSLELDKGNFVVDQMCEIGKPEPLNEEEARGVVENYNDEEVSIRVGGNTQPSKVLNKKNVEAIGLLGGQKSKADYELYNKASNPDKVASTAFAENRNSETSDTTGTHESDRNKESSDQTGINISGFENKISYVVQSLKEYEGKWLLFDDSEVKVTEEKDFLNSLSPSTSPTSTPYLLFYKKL
Sequence of Luciferin 4-monooxygenase (Photinus pyralis) (P08659 whole entry, looked up): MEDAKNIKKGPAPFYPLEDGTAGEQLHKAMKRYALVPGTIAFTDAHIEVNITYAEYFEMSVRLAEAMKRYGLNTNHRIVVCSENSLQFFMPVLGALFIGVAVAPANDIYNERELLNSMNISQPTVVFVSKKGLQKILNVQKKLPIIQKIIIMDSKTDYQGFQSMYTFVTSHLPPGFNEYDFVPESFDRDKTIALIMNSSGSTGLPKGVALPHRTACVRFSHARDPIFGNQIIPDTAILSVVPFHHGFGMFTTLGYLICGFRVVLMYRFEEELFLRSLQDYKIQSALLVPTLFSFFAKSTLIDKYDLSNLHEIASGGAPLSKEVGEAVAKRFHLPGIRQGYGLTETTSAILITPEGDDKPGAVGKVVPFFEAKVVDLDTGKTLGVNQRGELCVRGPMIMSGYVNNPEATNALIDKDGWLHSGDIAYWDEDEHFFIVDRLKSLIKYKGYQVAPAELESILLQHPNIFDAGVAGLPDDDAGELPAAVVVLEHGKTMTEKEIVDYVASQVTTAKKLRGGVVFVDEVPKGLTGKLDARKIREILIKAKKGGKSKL
Sequence of ATP-dependent 6-phosphofructokinase (Trypanosoma brucei brucei) (O15648 whole entry, looked up): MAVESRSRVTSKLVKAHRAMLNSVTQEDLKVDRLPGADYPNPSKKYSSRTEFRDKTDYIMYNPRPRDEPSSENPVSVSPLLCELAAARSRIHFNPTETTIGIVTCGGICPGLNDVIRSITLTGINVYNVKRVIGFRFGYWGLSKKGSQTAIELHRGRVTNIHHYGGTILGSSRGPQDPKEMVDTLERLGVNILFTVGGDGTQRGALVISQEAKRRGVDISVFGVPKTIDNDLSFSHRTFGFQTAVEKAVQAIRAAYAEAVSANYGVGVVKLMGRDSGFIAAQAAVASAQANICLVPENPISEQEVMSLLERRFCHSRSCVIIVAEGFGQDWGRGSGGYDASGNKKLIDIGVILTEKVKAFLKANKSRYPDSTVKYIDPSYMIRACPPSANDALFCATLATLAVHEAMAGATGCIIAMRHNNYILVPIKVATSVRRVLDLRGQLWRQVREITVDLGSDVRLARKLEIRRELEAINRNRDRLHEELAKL
Sequence of 3',5'-cyclic-AMP phosphodiesterase 4B (Homo sapiens) (Q07343 whole entry, looked up): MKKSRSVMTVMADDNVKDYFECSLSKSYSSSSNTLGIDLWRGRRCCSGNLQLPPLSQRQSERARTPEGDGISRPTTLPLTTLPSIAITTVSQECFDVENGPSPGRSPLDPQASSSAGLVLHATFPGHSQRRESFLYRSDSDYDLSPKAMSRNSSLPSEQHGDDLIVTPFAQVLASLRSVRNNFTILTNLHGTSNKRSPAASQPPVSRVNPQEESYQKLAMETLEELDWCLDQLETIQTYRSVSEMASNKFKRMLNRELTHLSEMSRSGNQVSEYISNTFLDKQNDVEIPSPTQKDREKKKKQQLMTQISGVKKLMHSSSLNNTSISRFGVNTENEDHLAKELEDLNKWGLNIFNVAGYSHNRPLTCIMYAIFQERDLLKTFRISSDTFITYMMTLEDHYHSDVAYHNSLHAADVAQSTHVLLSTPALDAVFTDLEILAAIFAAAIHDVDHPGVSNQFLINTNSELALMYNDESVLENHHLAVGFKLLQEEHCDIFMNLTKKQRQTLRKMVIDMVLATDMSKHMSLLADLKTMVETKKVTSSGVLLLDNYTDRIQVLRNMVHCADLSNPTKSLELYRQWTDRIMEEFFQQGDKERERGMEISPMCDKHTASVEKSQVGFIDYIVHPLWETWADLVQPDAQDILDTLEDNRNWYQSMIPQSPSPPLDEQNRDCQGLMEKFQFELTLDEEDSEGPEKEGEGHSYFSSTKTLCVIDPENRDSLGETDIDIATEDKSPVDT

CC/C=C\C[C@H]1C(=O)CC[C@@H]1CC(=O)O
inactive: Potency [1] | outcome [2] | activity change, negative = inhibition [3] -2.79%
-11.5%: max response [3, 9]
-8.93%: max response [3, 8]

CCC(C)C(=O)OC1CCC=C2C=CC(C)C(CCC3CC(O)CC(=O)O3)[C@@H]21 (some centres undefined)
inactive: activity change, negative = inhibition [3] 0.311% | outcome [4] | Potency [5] | activity, negative = inhibition ([6]; parasite line A) 6.36% | activity, negative = inhibition ([6]; parasite line B) -8.04% | Potency (3D7) | Potency (C2A) | Potency (CP217) | Potency (CP238) | Potency (CP262) | Potency (CP269) | Potency (CP305) | Potency (CP325) | Potency (CP329) | Potency (DIV30) | Potency (FAB9) | Potency (PC49)
6.43%: max response [3, 9]
8.24%: max response [3, 8]

COC1C=CO[C@@]2(C)Oc3c(C)c(O)c4c(O)c(c(C=NN5CCN(C)CC5)c(O)c4c3C2=O)NC(=O)/C(C)=C\C=CC(C)C(O)[C@@H](C)C(O)C(C)[C@H](OC(C)=O)C1C (some centres undefined)
10.6%: max response [3, 9]
7.61%: max response [3, 8]
active: Potency ([6]; parasite line A) 3980 nM | Potency ([6]; parasite line B) 3980 nM | Potency (3D7) 2000 nM | Potency (C2A) 8910 nM | Potency (CP217) 5010 nM | Potency (CP238) 3550 nM | Potency (CP262) 2130 nM | Potency (CP269) 4260 nM | Potency (CP305) 3790 nM | Potency (CP325) 4780 nM | Potency (CP329) 3380 nM | Potency (DIV30) 536 nM | Potency (PC49) 1410 nM
inactive: activity change, negative = inhibition [3] -0.247% | outcome [4]

Nc1ncnc2c1nc(Br)n2[C@H]1O[C@H]2COP(=O)(O)O[C@H]2[C@@H]1O
0.508%: max response [3, 9]
inactive: activity change, negative = inhibition [3] -1.26% | Potency [7]
2.68%: max response [3, 8]

C[C@]1(c2ccccc2)OC(C(=O)O)=CC1=O
inactive: Potency [1] | activity change, negative = inhibition [3] -2% | outcome [4] | Potency [7] | Potency [5] | activity, negative = inhibition ([6]; parasite line A) 4.24% | activity, negative = inhibition ([6]; parasite line B) 8.18% | Potency (3D7) | Potency (C2A) | Potency (CP217) | Potency (CP238) | Potency (CP262) | Potency (CP269) | Potency (CP305) | Potency (CP325) | Potency (CP329) | Potency (DIV30) | Potency (FAB9) | Potency (PC49)
-4.61%: max response [3, 8]
-6.08%: max response [3, 9]

CNC1C(OC2C(O[C@@H]3C(O)C(O)[C@@H](N=C(N)N)C(O)C3N=C(N)N)OC(C)[C@@]2(O)CO)OC(CO)C(O)C1O (some centres undefined)
inactive: activity change, negative = inhibition [3] 8.79% | outcome [4] | Potency [7] | Potency [5] | activity, negative = inhibition ([6]; parasite line A) 9.26% | activity, negative = inhibition ([6]; parasite line B) 13.4% | Potency (3D7) | Potency (C2A) | Potency (CP217) | Potency (CP238) | Potency (CP262) | Potency (CP269) | Potency (CP305) | Potency (CP325) | Potency (CP329) | Potency (DIV30) | Potency (FAB9) | Potency (PC49)
13.3%: max response [3, 8]
25.4%: max response [3, 9]

COc1ccc(CC(N)C(=O)NC2C(CO)OC(n3cnc4c(N(C)C)ncnc43)C2O)cc1 (centres undefined)
1.24%: max response [3, 9]
inactive: activity change, negative = inhibition [3] -15.4% | outcome [4] | Potency [7] | Potency [5]
active: Potency ([6]; parasite line A) 794 nM | Potency ([6]; parasite line B) 1000 nM | Potency (3D7) 1000 nM | Potency (C2A) 891 nM | Potency (CP217) 794 nM | Potency (CP238) 794 nM | Potency (CP262) 675 nM | Potency (CP269) 757 nM | Potency (CP305) 1200 nM | Potency (CP325) 1070 nM | Potency (CP329) 1070 nM | Potency (DIV30) 849 nM | Potency (FAB9) 1780 nM | Potency (PC49) 2000 nM
18.9%: max response [3, 8]

C[C@]12C=CC(=O)C=C1CCC1C2C(O)C[C@]2(C)C1CC[C@]2(O)C(=O)CO (some centres undefined)
inactive: activity change, negative = inhibition [3] 4.07% | outcome [4] | Potency [7] | Potency [5] | activity, negative = inhibition ([6]; parasite line A) 13% | activity, negative = inhibition ([6]; parasite line B) 6.28% | Potency (3D7) | Potency (C2A) | Potency (CP217) | Potency (CP238) | Potency (CP262) | Potency (CP269) | Potency (CP305) | Potency (CP325) | Potency (CP329) | Potency (DIV30) | Potency (FAB9) | Potency (PC49)
24.5%: max response [3, 9]
19.1%: max response [3, 8]

COC(=O)C(Cc1ccccc1)NC(=O)C(N)CC(=O)O (stereo not drawn) (H-Asp-Phe-OMe; configuration not given here)
inactive: activity change, negative = inhibition [3] 5.29% | outcome [4] | Potency [7] | Potency [5] | activity, negative = inhibition ([6]; parasite line A) 0% | activity, negative = inhibition ([6]; parasite line B) 12.1% | Potency (3D7) | Potency (C2A) | Potency (CP217) | Potency (CP238) | Potency (CP262) | Potency (CP269) | Potency (CP305) | Potency (CP325) | Potency (CP329) | Potency (DIV30) | Potency (FAB9) | Potency (PC49)
3.61%: max response [3, 9]
-5.71%: max response [3, 8]

COC1C=CO[C@@]2(C)Oc3c(C)c(O)c4c(O)c(c5c(nc6cc(C)ccn65)c4c3C2=O)NC(=O)/C(C)=C\C=CC(C)C(O)[C@@H](C)C(O)C(C)[C@@H](OC(C)=O)C1C (some centres undefined)
inactive: activity change, negative = inhibition [3] -13.7% | outcome [4] | Potency [5]
-0.865%: max response [3, 8]
active: Potency ([6]; parasite line A) 14100 nM | Potency ([6]; parasite line B) 10000 nM | Potency (3D7) 12600 nM | Potency (C2A) 10000 nM | Potency (CP217) 10000 nM | Potency (CP238) 10000 nM | Potency (CP269) 10700 nM | Potency (DIV30) 1350 nM
-14.4%: max response [3, 9]

CC1(C)OC2CC(=O)OC[C@@]23C1CC(=O)[C@]1(C)C3CC[C@@]2(C)C(c3ccoc3)OC(=O)C3O[C@@]321 (some centres undefined)
29.2%: max response [3, 9]
20.2%: max response [3, 8]
inactive: activity change, negative = inhibition [3] 7.05% | outcome [4] | Potency [7] | Potency [5] | activity, negative = inhibition ([6]; parasite line A) -0.282% | activity, negative = inhibition ([6]; parasite line B) 13.3% | Potency (3D7) | Potency (C2A) | Potency (CP217) | Potency (CP238) | Potency (CP262) | Potency (CP269) | Potency (CP305) | Potency (CP325) | Potency (CP329) | Potency (DIV30) | Potency (FAB9) | Potency (PC49)

COc1ccc2cc(C(C)CO)ccc2c1 (centres undefined)
13.8%: max response [3, 8]
24.6%: max response [3, 9]
inactive: activity change, negative = inhibition [3] 8.58% | outcome [4] | Potency [7] | Potency [5] | activity, negative = inhibition ([6]; parasite line A) 12.4% | activity, negative = inhibition ([6]; parasite line B) 6.41% | Potency (3D7) | Potency (C2A) | Potency (CP217) | Potency (CP238) | Potency (CP262) | Potency (CP269) | Potency (CP305) | Potency (CP325) | Potency (CP329) | Potency (DIV30) | Potency (FAB9) | Potency (PC49)
